Experimental data published in PubChem BioAssay AID493168 (National Center for Advancing Translational Sciences (NCATS), 2011).
Records with an inconclusive call do not appear. Activity calls are given as the source filed them. Calls follow the shape of the dose curve; as a rule, active = well fitted inhibition curve with a large enough effect; inconclusive = small, poorly fitted or top-dose-only effect, or effect the other way; inactive = flat fitted curve, though single readings scatter.

What follows are molecules tested against Ubiquitin carboxyl-terminal hydrolase 2 (Homo sapiens) (UniProt O75604) (assay: Confirmation Assay for Inhibitors of Ubiquitin-specific Protease USP2a Using CHOP2 as the Reporter). Conditions: USP2 core, Ub-CHOP2 coupled reporter fluorescence; series mostly up to 38.3 µM.
Ubiquitin carboxyl-terminal hydrolase 2 (Homo sapiens), sequence (O75604 whole entry, looked up): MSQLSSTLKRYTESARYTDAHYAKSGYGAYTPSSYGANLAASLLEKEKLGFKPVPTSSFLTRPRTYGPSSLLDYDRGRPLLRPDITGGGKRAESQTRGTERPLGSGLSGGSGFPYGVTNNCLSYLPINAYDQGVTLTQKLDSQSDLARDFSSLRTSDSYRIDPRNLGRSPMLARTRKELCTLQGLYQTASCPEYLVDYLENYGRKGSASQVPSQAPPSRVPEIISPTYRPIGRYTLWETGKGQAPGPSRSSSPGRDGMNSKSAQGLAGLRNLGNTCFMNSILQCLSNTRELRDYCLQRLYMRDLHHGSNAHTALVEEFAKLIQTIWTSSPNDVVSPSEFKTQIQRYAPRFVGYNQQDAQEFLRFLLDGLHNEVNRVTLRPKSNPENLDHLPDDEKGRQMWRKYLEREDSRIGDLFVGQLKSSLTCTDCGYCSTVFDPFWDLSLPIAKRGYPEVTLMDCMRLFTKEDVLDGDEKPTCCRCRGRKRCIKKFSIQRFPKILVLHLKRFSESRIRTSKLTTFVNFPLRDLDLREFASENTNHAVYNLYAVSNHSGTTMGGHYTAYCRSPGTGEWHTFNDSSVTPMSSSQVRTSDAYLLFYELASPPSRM
How it was run: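 USP2 core (10 nM final) was preincubated with compound for 30 min at RT in Tris-HCl pH 8.0, CaCl2, beta-mercaptoethanol, CHAPS. Ub-CHOP2 and reporter substrate (25 nM final each) were added, and fluorescence (Ex 485/Em 531 nm) was read after 60 min.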
Also: nearly all actives have a fitted effect of over 55% in size.

Potency, inactive:
COC(=O)c1[nH]c2ccc(C)cc2c1NC(=O)CN1CCCc2ccccc21
COc1ccccc1-c1nnc(SCC(=O)Nc2nc(-c3ccccc3)cs2)n1C
c1coc(CNC2CCCCCCC2)c1
COc1ccc(NC(=O)CSc2nnc(-c3ccccc3Cl)n2Cc2ccco2)c(OC)c1
CCC1=[N+](CC(=O)c2ccc(Br)cc2)CCn2c(C)ccc21
Oc1ccc(/C=N/NC(=S)N/N=C/c2ccc(O)cc2)cc1
COc1cc(-c2nc(-c3ccc4c(c3)-c3ccccc3S4(=O)=O)c(-c3ccccc3)[nH]2)cc(OC)c1O
O=C(NC1CCCCC1)C(c1ccco1)N(Cc1ccco1)C(=O)c1ccco1 (stereo not drawn)
O=C(CN1CCC(O)CC1)N1c2ccccc2C=Cc2ccccc21
CS(=O)(=O)c1nc(-c2ccc(Br)cc2)cc(-c2ccccc2)c1C#N
CC(C)(C)C1CCC(=NNC(=O)CN(c2ccccc2)S(C)(=O)=O)CC1 (stereo not drawn)
Oc1ccccc1/C=N/Nc1ncc(Br)cn1
Cc1cc(NC(=O)CN2C(=O)NC3(CCCCC3C)C2=O)no1 (stereo not drawn)
CCOC(=O)CCCNC(=O)COC(=O)c1cccc(C)c1O
CC1CCc2c(sc3nc(CN4CCOCC4)nc(NS(=O)(=O)c4cccc([N+](=O)[O-])c4)c23)C1 (stereo not drawn)
CCOC(=O)c1c(NC(C)=O)sc2c1CCCNC2=O
Cc1ccc(C(=O)NCCCc2ccccc2)s1
O=C(Nc1cccc(C(F)(F)F)c1)/C(=C\c1ccco1)NC(=O)c1cccs1
